# Measured values taken from PubChem BioAssay AID588727 (Southern Research Specialized Biocontainment Screening …, 2011).
# In all, about 350,000 compounds went through this assay and about 450 (0.13%) were called active. How the calls were made is not given here. The list is a sample of the results. Entries with a potency or affinity are not part of this list.
# Experiment: inhibitors of VEEV TC-83 cytopathic effect, confirmation, Vero cells (AID 588727)
# Settings: VEEV TC-83 cytopathic effect inhibition, at 20 µM; stronger effect = higher value unless noted
Compound,inhibition,outcome
COC(=O)c1ccc(-n2c(C)cc(C(=O)COC(=O)CNS(=O)(=O)c3ccc(C)cc3)c2C)cc1,0.63% (inactive),
CC(=O)Nc1ccc(NC(=O)c2c(C)nn(Cc3ccccc3Cl)c2C)cc1,inactive,
CCC(CC)c1nnc(NC(=O)c2c(C)nn(Cc3ccccc3Cl)c2C)s1,7.55% (inactive),
CC1CC(=O)N(C)c2cc([N+](=O)[O-])ccc2N1 (stereo not given),1.14% (inactive),
COC(=O)c1cccc(NC(=S)N2CCOCC2)c1,0.95% (inactive),
CCCCCC(=O)N1C[C@@H](n2cc(COC(=O)c3ccccc3)nn2)[C@H](O)C[C@@H]1c1ccccc1,inactive,
c1ccc(-c2nc3c([nH]2)CCc2nonc2-3)cc1,2.3% (inactive),
COn1c(-c2ccccc2)nc2c1CCc1c-2no[n+]1[O-],5.93% (inactive),
Cc1ccccc1CC(=O)c1ccc(O)c(C)c1O,5.23% (inactive),
CCc1ccc(NC(=O)CS(=O)CC(=O)Nc2ccc(-n3cnnn3)c(C)c2)cc1 (stereo not given),2.1% (inactive),
CCOc1ccc(/C=C/c2nc(C#N)c(NCCCOC)o2)cc1,6.2% (inactive),
CCNc1oc(/C=C/c2ccc(OCC)cc2)nc1C#N,6.65% (inactive),
CC1=C(C(=O)Nc2ccccn2)C(c2ccc(Br)cc2)NC(=S)N1 (stereo not given),2.92% (inactive),
O=C(O)c1ccccc1Nc1ccc([N+](=O)[O-])cc1C(=O)O,inactive,
O=C(O)c1cc([N+](=O)[O-])ccc1Nc1ccccc1,0.6% (inactive),
O=C(Nc1cccnc1)c1cccnc1Cl,0.62% (inactive),
CCCCOc1ccc(C(=O)Nc2ccc(N3CCN(C(C)=O)CC3)cc2)cc1,3.29% (inactive),
CCOc1ccc(C(=O)Nc2ccc(N3CCN(C)CC3)cc2)cc1,2.08% (inactive),
CCc1ccc(NC(=O)CC2C(=O)N(c3cccc(OC)c3)C(=O)N2CCOC)cc1 (stereo not given),1.82% (inactive),
Cc1cccc(N(Cc2ccccc2)C(=O)CSC(C)C(=O)Nc2cc(C)on2)c1 (stereo not given),7.94% (inactive),

Compound,inhibition,outcome
Cc1cc(NC(=O)C(C)SCC(=O)OCC(=O)N(Cc2ccccc2)C(C)(C)C)no1 (stereo not given),1.5% (inactive),
CCOC(=O)Cn1cc(C(=O)C2CC2)c2ccccc21,1.2% (inactive),
O=c1c2cc([N+](=O)[O-])ccc2nc(CN2CCN(c3ccccn3)CC2)n1-c1ccccc1F,1.21% (inactive),
CCC(CC)N1CCN(Cc2nc3ccc([N+](=O)[O-])cc3c(=O)n2-c2ccccc2F)CC1,22.2% (inactive),
COc1cccc(-n2c(CN3CCN(c4ccccc4)CC3)nc3ccc([N+](=O)[O-])cc3c2=O)c1,2.74% (inactive),
COc1cccc(-n2c(CN3CCOCC3)nc3ccc([N+](=O)[O-])cc3c2=O)c1,7.79% (inactive),
COc1cc(NC(=O)c2sc3ncn(CC(=O)N4CCCCC4C)c(=O)c3c2C)cc(OC)c1OC (stereo not given),11.6% (inactive),
Cc1ccc(CN2CC(C(=O)NNC(=O)c3ccc(F)cc3)CC2=O)cc1 (stereo not given),inactive,
COCCCNC(=O)c1cc(-c2cccnc2)nc2ccccc12,inactive,
COCCNC(=O)COC(=O)c1cc(-c2ccc(OC)cc2)nc2ccccc12,0.73% (inactive),
CN(C)CCN(Cc1cc2cc3c(cc2nc1Cl)OCO3)C(=O)c1ccco1,1.49% (inactive),
Cc1cccc2cc(CN(CCN(C)C)C(=S)NCc3ccco3)c(=O)[nH]c12,6.74% (inactive),
CCN(CC)CCNC(=O)c1cc2c(=O)n(CC)c3ccccc3c2s1,8.46% (inactive),
CC1(C)NC(=O)N(CC(O)CN2CCOCC2)C1=O (stereo not given),1.64% (inactive),
Cc1cc(NC(=O)COc2ccccc2C)ccc1NC(=O)c1ccco1,2.11% (inactive),
COc1ccc(S(=O)(=O)N(C)c2ccc(C(=O)Nc3cccnc3)cc2)cc1,8.16% (inactive),
C=C1CC2C(=O)N(Cc3cc(OC)ccc3OC)C(C(=O)OCC)(C(=O)OCC)C1N2C(=O)OC(C)(C)C (stereo not given),inactive,
CCN1C/C(=C/c2ccc(OC)c(O)c2)C(=O)/C(=C/c2ccc(OC)c(O)c2)C1,inactive,
COc1ccc(/C=C2\CN(Cc3ccccc3)C/C(=C\c3ccc(OC)cc3OC)C2=O)c(OC)c1,6.18% (inactive),
Cc1cc(C)cc(-n2ncc3c2CCCC3NC(=O)CCCn2cncn2)c1 (stereo not given),0.41% (inactive),

Compound,inhibition,outcome
COc1ccccc1C1CCCN1Cc1nc(-c2cc3c(cc2Cl)OCO3)oc1C (stereo not given),3.15% (inactive),
CCOc1ccccc1-c1nc(CN2CCCC2c2nccs2)c(C)o1 (stereo not given),8.27% (inactive),
COc1ccc(OC)c(S(=O)(=O)NCCS(=O)(=O)N2CCN(c3ccccc3)CC2)c1,0.7% (inactive),
Cc1nc2ccccc2c(=O)n1NC(=O)/C=C/c1ccc(Br)cc1,inactive,
Cc1c(NC(=O)Nc2ccccc2)c(=O)n(-c2ccccc2)n1C,inactive,
O=C(NC1CCCCC1)c1cc2ccccc2cc1O,inactive,
O=C(NNC(=O)c1ccc2ccccc2c1O)NC1CCCCC1,2.22% (inactive),
O=S(=O)(c1cccc2nsnc12)N1CCc2ccccc21,inactive,
Cc1nnc(N2CCCC(C(=O)NCc3cccc(F)c3)C2)c2nn(-c3ccccc3)c(C)c12 (stereo not given),7.4% (inactive),
Cc1ccc(CNc2nc(N)c([N+](=O)[O-])c(NCCO)n2)cc1,5.11% (inactive),
O=c1c2sccc2nc(SCc2cc(=O)n3cc(Cl)ccc3n2)n1-c1ccc(F)cc1,"6.28% [measured here: 10K pilot screen inhibition, stronger effect = higher value]",inactive
CCOc1ccccc1CNC(=O)c1cc2occc2n1C,3.56% (inactive),
Cc1ccc(CNC(=O)c2cc3c(=O)n(C)c4ccccc4c3n2C)cc1,0.2% (inactive),
Cn1c(C(=O)NCC2CCCO2)cc2oc3ccccc3c21 (stereo not given),6.64% (inactive),
COc1cccc(CNC(=O)c2cc3oc4ccccc4c3n2C)c1OC,55% (inactive),
Cn1c(C(=O)NCc2cccs2)cc2c(=O)n(C)c3ccccc3c21,0.66% (inactive),
Cc1ccc2c(c1)cc(C(=O)N[C@@H](Cc1ccccc1)C(=O)O)n2C,inactive,
COCCNC(=O)c1cc2oc3ccccc3c2n1C,3.48% (inactive),
Cc1c(C(=O)NCc2cccs2)oc2ccccc12,1.87% (inactive),
